# From PMC7862700, “An all-to-all approach to the identification of sequence-specific readers for epigenetic DNA modifications on cytosine”
# Legend:
# Test in all cases: DAPPL (digital affinity profiling via proximity ligation, sequencing); 10 mM Tris-HCl pH 7.5, 50 mM NaCl, 1 mM DTT, 4% glycerol, room temperature, 30 min; GST-TFs on glutathione beads, 16-mer random dsDNA library, 0.1% formaldehyde crosslink after washing; high values mean tight binding
# Settings in all cases: protein: recombinant; tags: N-terminal GST; dsDNA, one strand shown
# FLI1 = target: T1, FLI1 (Homo sapiens, UniProt Q01543 1-452)
# T1 sequence: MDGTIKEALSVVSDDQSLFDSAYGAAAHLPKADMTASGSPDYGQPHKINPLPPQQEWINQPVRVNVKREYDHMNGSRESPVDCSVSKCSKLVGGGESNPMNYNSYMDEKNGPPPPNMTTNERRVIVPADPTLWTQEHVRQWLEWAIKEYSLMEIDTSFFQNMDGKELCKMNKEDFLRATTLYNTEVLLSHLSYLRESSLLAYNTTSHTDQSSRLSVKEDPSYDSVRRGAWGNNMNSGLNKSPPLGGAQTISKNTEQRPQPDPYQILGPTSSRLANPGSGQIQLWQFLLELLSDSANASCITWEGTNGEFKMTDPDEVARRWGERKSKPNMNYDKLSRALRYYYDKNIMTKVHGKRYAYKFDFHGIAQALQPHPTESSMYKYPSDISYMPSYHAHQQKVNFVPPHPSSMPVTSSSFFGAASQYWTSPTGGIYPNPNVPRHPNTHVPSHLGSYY
# Procedure, shortened: (§1)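 Human transcription factors fused to GST were expressed in yeast, captured on glutathione beads, given DNA barcodes and pooled with a GST-only negative control. Pools were incubated with 200 nmole of a 16-mer random double-stranded DNA library in Tris/NaCl/DTT/glycerol buffer at room temperature for 30 min. They were then washed, crosslinked with 0.1% formaldehyde, proximity-ligated (BsaI/T4 ligase, 1 h, 37 °C), PCR-amplified and sequenced on an Illumina NextSeq500. Binding signal is each 6-mer's read frequency for a factor divided by its frequency for the GST control.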
# ELK1 = target: T2, ELK1 (Homo sapiens, UniProt P19419 1-428)
# T2 sequence: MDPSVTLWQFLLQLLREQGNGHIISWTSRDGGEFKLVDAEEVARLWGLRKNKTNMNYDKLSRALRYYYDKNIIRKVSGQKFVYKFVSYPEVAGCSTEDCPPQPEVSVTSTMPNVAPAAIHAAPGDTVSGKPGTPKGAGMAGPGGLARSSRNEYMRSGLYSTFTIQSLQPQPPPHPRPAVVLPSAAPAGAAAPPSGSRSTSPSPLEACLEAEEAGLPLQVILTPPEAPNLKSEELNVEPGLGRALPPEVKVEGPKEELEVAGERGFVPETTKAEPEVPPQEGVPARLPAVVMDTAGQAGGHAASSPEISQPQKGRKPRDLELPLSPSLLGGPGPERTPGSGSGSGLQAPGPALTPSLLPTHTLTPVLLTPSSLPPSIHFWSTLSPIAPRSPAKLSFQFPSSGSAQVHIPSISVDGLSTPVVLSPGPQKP
# Procedure, shortened: as §1
# GABPA = target: T3, GABPA (Homo sapiens, UniProt Q06546 1-454)
# T3 sequence: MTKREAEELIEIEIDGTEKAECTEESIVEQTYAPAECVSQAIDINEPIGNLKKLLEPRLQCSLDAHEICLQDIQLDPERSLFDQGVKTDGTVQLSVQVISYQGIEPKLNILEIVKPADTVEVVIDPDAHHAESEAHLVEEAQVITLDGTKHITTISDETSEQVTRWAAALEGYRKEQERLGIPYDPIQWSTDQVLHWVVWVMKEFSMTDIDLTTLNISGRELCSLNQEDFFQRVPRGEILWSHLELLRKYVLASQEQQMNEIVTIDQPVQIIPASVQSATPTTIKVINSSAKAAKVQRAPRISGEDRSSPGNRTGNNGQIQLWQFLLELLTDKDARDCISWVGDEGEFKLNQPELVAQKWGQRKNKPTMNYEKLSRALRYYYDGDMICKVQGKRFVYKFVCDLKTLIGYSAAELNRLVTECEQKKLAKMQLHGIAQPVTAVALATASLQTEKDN
# Procedure, shortened: as §1
# ERG = target: T4, ERG (Homo sapiens, UniProt P11308 1-479)
# T4 sequence: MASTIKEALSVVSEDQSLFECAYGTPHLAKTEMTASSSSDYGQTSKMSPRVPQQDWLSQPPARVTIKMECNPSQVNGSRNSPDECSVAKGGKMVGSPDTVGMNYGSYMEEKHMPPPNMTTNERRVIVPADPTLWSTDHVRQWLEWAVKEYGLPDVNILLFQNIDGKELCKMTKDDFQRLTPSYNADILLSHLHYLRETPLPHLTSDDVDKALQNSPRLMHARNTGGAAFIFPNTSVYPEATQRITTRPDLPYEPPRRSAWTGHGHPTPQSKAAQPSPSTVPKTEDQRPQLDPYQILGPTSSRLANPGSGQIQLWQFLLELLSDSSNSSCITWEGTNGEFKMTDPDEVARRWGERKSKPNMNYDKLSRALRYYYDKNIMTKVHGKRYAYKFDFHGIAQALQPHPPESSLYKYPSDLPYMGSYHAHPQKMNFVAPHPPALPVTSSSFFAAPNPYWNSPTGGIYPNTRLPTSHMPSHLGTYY
# Procedure, shortened: as §1
# ELF1 = ELF1 (Homo sapiens, UniProt P32519 1-619)
# Sequence of ELF1 (P32519 whole entry): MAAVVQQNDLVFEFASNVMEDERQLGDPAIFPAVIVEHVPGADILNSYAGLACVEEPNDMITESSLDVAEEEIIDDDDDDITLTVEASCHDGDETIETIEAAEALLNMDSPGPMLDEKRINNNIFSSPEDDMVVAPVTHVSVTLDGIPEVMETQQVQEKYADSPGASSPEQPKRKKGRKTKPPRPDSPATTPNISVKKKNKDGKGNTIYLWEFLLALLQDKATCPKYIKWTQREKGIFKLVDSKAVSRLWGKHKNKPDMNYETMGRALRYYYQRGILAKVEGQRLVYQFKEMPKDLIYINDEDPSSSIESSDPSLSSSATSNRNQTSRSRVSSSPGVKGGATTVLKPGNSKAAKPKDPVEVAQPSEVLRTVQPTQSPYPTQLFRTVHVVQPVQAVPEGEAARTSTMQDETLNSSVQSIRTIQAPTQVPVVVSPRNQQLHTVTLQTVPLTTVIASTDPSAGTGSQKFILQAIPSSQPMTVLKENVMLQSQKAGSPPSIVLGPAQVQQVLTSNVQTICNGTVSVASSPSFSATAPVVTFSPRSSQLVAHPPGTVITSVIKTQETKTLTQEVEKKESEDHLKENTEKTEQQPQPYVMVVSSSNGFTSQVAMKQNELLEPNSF
# Procedure, shortened: as §1
# EHF = target: T5, EHF (Homo sapiens, UniProt Q9NZC4 1-300)
# T5 sequence: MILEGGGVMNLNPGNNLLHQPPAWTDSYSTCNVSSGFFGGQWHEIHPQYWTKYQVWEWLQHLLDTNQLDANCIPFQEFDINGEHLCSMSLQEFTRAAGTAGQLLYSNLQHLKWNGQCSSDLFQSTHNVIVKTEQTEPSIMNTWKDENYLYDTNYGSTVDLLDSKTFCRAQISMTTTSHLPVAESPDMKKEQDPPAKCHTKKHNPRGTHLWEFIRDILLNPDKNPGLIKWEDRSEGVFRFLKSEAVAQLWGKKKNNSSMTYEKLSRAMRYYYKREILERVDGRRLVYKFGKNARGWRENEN
# Procedure, shortened: as §1
# SPIB = SPIB (Homo sapiens, UniProt Q01892 1-262)
# Sequence of SPIB (Q01892 whole entry): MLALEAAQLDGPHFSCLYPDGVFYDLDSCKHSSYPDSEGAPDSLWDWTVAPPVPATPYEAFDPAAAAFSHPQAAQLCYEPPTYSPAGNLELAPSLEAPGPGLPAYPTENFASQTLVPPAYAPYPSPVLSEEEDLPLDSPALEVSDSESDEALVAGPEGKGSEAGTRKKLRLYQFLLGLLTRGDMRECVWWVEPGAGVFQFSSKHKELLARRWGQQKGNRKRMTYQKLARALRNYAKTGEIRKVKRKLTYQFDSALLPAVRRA
# Procedure, shortened: as §1
# ELK3 = target: T6, ELK3 (Homo sapiens, UniProt P41970 1-407)
# T6 sequence: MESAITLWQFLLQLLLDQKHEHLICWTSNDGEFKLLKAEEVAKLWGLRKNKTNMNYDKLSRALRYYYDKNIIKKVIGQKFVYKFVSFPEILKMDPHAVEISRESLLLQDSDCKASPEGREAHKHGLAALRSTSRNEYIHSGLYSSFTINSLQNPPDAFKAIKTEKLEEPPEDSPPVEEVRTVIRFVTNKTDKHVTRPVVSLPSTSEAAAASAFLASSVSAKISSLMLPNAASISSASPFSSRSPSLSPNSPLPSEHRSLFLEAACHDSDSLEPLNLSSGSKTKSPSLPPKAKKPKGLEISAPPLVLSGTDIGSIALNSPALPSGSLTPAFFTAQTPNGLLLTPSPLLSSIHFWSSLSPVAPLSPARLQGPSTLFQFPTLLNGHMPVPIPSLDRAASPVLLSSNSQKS
# Procedure, shortened: as §1
# SPIC = target: T7, SPIC (Homo sapiens, UniProt Q8N5J4 1-248)
# T7 sequence: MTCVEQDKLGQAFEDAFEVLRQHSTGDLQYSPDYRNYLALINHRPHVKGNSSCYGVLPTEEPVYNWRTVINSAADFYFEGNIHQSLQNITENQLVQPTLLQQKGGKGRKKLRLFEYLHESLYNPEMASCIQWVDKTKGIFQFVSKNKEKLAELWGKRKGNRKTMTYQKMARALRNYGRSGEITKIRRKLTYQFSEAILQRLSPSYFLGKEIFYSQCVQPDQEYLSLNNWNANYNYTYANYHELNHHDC
# Procedure, shortened: as §1
# ELF4 = ELF4 (Homo sapiens, UniProt Q99607 1-663)
# Sequence of ELF4 (Q99607 whole entry): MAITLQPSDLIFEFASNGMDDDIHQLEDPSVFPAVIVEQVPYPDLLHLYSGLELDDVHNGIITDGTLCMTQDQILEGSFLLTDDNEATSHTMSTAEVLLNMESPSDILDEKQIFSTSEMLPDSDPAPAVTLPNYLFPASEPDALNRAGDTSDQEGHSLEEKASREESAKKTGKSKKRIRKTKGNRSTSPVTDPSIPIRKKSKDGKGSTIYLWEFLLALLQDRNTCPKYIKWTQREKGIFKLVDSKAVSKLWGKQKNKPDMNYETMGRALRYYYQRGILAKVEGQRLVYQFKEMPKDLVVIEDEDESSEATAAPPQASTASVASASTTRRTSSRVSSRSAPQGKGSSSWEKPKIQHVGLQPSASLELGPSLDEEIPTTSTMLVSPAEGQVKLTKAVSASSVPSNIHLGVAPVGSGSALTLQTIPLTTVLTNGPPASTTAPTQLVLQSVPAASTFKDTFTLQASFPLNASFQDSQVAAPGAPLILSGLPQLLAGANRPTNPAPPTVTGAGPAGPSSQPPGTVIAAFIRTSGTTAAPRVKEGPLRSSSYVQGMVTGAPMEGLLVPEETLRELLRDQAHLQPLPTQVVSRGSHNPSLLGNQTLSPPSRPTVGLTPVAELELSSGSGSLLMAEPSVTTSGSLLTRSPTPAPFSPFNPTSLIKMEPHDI
# Procedure, shortened: as §1
sequence,measurement,setting,value
TACAGC,binding signal,FLI1,"1.06 fold enrichment (6-mer frequency, TF over GST control)"
same,binding signal,ELK1,"1.01 fold enrichment (6-mer frequency, TF over GST control)"
same,binding signal,GABPA,"1.07 fold enrichment (6-mer frequency, TF over GST control)"
same,binding signal,ERG,"1.06 fold enrichment (6-mer frequency, TF over GST control)"
same,binding signal,ELF1,"1.13 fold enrichment (6-mer frequency, TF over GST control)"
same,binding signal,EHF,"1.06 fold enrichment (6-mer frequency, TF over GST control)"
same,binding signal,SPIB,"1.04 fold enrichment (6-mer frequency, TF over GST control)"
same,binding signal,ELK3,"1.06 fold enrichment (6-mer frequency, TF over GST control)"
same,binding signal,SPIC,"1.02 fold enrichment (6-mer frequency, TF over GST control)"
same,binding signal,ELF4,"1.13 fold enrichment (6-mer frequency, TF over GST control)"
